Assay outcomes from PubChem BioAssay.
S1P2 agonist = S1P2 receptor agonists, primary screen, cell-based; S1P2-expressing cell line, agonist reporter read-out; activation, % at 4.5 µM; Sphingosine 1-phosphate receptor 2 (Homo sapiens), O95136; AID 729, 2007; 97,000 tested, 0.46% active; in the data active = activation above about 16%
GALR2 ag = GALR2 receptor agonists, primary screen, cell-based | Galanin receptor type 2 (Homo sapiens), O43603 | GALR2-expressing cells, agonist activation read-out | activation, % (concentration not given with the values) | 140,000 tested, 0.48% active | AID 803, 2007; in the data active = activation above about 5%, passing the limit was not always enough
Target sequence (O43603 whole entry, looked up): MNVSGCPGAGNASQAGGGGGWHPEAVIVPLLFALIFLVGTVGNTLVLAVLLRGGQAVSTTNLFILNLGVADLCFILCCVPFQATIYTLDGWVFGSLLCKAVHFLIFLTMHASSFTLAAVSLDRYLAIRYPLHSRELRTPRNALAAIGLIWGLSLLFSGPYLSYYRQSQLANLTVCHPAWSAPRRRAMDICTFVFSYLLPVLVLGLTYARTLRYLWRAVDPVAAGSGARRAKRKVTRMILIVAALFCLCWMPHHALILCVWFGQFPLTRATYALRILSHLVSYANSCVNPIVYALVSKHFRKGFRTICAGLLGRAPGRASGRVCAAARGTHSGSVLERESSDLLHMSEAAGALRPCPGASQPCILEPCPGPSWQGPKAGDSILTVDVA
PostGolgi ctrl = growth inhibition of yeast control strain, primary screen, counter-screen for post-Golgi transport modulator project | efflux-deficient yeast background strain, growth absorbance A615, 16 h | inhibition, % at 10 µM | AID 738, 2007 | 98,000 tested, 5% active
GALR2 antag = GALR2 antagonists in receptor-expressing cells, primary screen; Galanin receptor type 2 (Homo sapiens), O43603; antagonist mode; inhibition, % at 4 µM; 140,000 tested, 0.39% active; in the data active = inhibition above about 27%;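 note: cells stimulated with galanin 1-16 at roughly its EC80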
S1P2 blocker = human S1P2 receptor antagonists, primary screen, cell-based | inhibition, % at 5 µM | cell-based S1P2 antagonist assay, inhibition at 5 uM | AID 736, 2007 | 97,000 tested, 0.21% active; in the data active = inhibition above about 45%;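 note: CRE beta-lactamase reporter cells expressing human S1P2 stimulated with S1P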
PostGolgi yeast = phenotypic screen on post-Golgi transport, primary screen | post-Golgi transport phenotypic cell assay | inhibition, % at 10 µM | 98,000 tested, 0.9% active;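 note: yeast cells grown in 1536-well plates; yeast grown about 18 h at 30C before absorbance read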
GALR2 agon conf = GALR2 agonists, retest of hits, confirmation, cell-based | shares compounds with GALR2 ag | GALR2-expressing cells, agonist activation | activation, % at 5.6 µM | 460 tested, 10% active; in the data active = activation above about 8.4%
BLA activ ctr = activators of NFAT-driven beta-lactamase reporter, confirmation, counter-screen for GALR2 agonist project, CHO NFAT-bla cells, FRET readout; shares compounds with GALR2 ag; beta-lactamase FRET activation; activation, % at 5.6 µM; 460 tested, 10% active; AID 865, 2007;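 active = activation above the screen-wide mean activation plus 3 SD, cut at about 8% in these data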
Each line names hits and unclear results; the compound was inactive in the other large screens (follow-up assays come after a bar, where shown). Shown is part of a subset that was picked to be rich in hits. Cut-off read from the data, not from the text of the source, unless noted: active = inhibition above about 30%; inactive = the rest.

COc1ccccc1[C@@H]1C(c2cccc(Cl)c2)=NN(c2ccc(Br)cc2)[C@H]1C(=O)N1CCOC1=O	GALR2 ag 18 (no result: S1P2 agonist, PostGolgi ctrl, S1P2 blocker, PostGolgi yeast) | GALR2 agon conf 23 | BLA activ ctr 46
CC(=O)c1nn(-c2ccccc2)cc1C(=O)c1ccc(Br)cc1	GALR2 ag 9.4 (no result: S1P2 agonist, PostGolgi ctrl, S1P2 blocker, PostGolgi yeast) | GALR2 agon conf inactive | BLA activ ctr inactive
CCn1c(=O)cc(OCC(=O)Nc2cccc(C)n2)c2ccccc21	GALR2 ag 120 | GALR2 agon conf inactive | BLA activ ctr inactive
CCOC(=O)N1CCN(c2c(NCCc3ccccc3)c(=O)c2=O)CC1	none
O=C1NC2(CCCCC2)C(=O)N1CCS(=O)(=O)Oc1ccccc1	none | GALR2 agon conf inactive | BLA activ ctr inactive
Cc1cccc(NC(=S)NCc2ccc3c(c2)OCO3)c1C	none (no result: S1P2 agonist, PostGolgi ctrl, S1P2 blocker, PostGolgi yeast)
CC(C)N(C1=N/C(=C\c2ccco2)C(=O)N1c1ccccc1)C(C)C	none | GALR2 agon conf inactive | BLA activ ctr 9.2
Brc1ccc(-c2nc(N/N=C/c3cccnc3)c3ccccc3n2)cc1	GALR2 ag 76 | GALR2 agon conf inactive | BLA activ ctr inactive
CCCCc1cc(O)c(CCCC)c(O)c1	GALR2 ag 9.8, PostGolgi ctrl 42 | GALR2 agon conf 12 | BLA activ ctr 27
COc1ccccc1-c1c(C(F)(F)F)oc2cc(OC(=O)c3cccc([N+](=O)[O-])c3C)ccc2c1=O	none
CCOc1ccc2nc(NC(=O)CN3CCC(n4nnc5cc(C(F)(F)F)ccc54)CC3)sc2c1	PostGolgi ctrl 35
CC1CC(C)CN(CCCNC(=O)c2csc3c2CCCC3)C1 (configuration not stated)	GALR2 ag 108 | GALR2 agon conf inactive | BLA activ ctr inactive
Cn1c(=O)c2c(nc(-n3ccnc3)n2Cc2ccccc2)n(C)c1=O	none
CCOC(=O)Cn1c(=NC(=O)c2cccs2)sc2cc(C(=O)OC)ccc21	GALR2 ag 14 (no result: S1P2 agonist, PostGolgi ctrl, S1P2 blocker, PostGolgi yeast) | GALR2 agon conf inactive | BLA activ ctr inactive
Cc1nn(-c2ccccn2)c2c1C(c1ccccn1)C1=C(CCCC1=O)N2 (configuration not stated)	none
COc1ccc(CCn2c(N)c(C(=O)NCc3ccco3)c3nc4ccccc4nc32)cc1OC	GALR2 ag 12 | GALR2 agon conf inactive | BLA activ ctr 9.9
c1ccc2c(c1)OCCOCCOc1ccccc1OCCOCCO2	none (no result: S1P2 agonist, PostGolgi ctrl, S1P2 blocker, PostGolgi yeast)
O=C1OCCN1C(=O)[C@H]1[C@H](c2ccc(F)cc2)C(c2ccc(F)cc2)=NN1c1ccccc1	none (no result: S1P2 agonist, PostGolgi ctrl, S1P2 blocker, PostGolgi yeast)
Cc1ccc(S(=O)(=O)/C(C#N)=C/c2ccccc2OCc2ccccc2)cc1	none (no result: S1P2 agonist, PostGolgi ctrl, S1P2 blocker, PostGolgi yeast)
COc1cccc2cc(-c3nnc(SCC(=O)NCCc4ccccc4)n3C)oc12	none | GALR2 agon conf inactive | BLA activ ctr inactive
O=S(=O)(Nc1cc(C(F)(F)F)ccc1N1CCOCC1)c1ccc2ccccc2c1	none (no result: S1P2 agonist, PostGolgi ctrl, S1P2 blocker, PostGolgi yeast)
CCOc1ccc(-c2nc(N)ncc2Oc2cccc(OC)c2)c(O)c1	none
Cc1ccc(NC(=O)CC2S/C(=N/c3nccs3)N(C)C2=O)c(C)c1 (configuration not stated)	PostGolgi ctrl 32
Nc1cc(C(F)(F)F)cc2c1SCC(=O)N2	none (no result: S1P2 agonist, PostGolgi ctrl, S1P2 blocker, PostGolgi yeast)
O=C(CSc1nnc(CNc2ccc(F)cc2)n1Cc1ccccc1)NCc1ccccc1	none (no result: PostGolgi ctrl, PostGolgi yeast)
COc1ccccc1NC(=O)N(Cc1ccco1)Cc1cc2ccc(C)c(C)c2[nH]c1=O	PostGolgi ctrl 41
CC(=O)Nc1ccccc1-c1nnc(SCc2ccccc2Cl)[nH]c1=O	none
Cc1ccccc1Cn1c(=O)n(CC2CCC(C(=O)NCCc3ccccc3)CC2)c(=O)c2ccccc21 (configuration not stated)	none (no result: S1P2 agonist, PostGolgi ctrl, S1P2 blocker, PostGolgi yeast)
CC1CN(C2CCN(S(=O)(=O)Cc3ccccc3)CC2)CC(C)O1 (configuration not stated)	none | GALR2 agon conf inactive | BLA activ ctr inactive
COCCn1c(=S)[nH]c2cc(C(=O)N3CCc4ccccc43)ccc2c1=O	PostGolgi ctrl 96
CCOC(=O)c1c(/N=C/C2=C(O)CC(C)(C)CC2=O)sc(C)c1C	none (no result: S1P2 agonist, PostGolgi ctrl, S1P2 blocker, PostGolgi yeast)
CCc1sc(NC(=O)c2cc3ccccc3oc2=O)nc1-c1cccs1	none (no result: S1P2 agonist, PostGolgi ctrl, S1P2 blocker, PostGolgi yeast)
CCOc1ccc(-n2nc3c(=O)n(CCN4CCCCC4)nc(C)c3c2C)cc1	none (no result: S1P2 agonist, PostGolgi ctrl, S1P2 blocker, PostGolgi yeast)
Cc1cc(C)c2nc(N3CCCC(C(=O)N4CCN(c5ncccn5)CC4)C3)sc2c1 (configuration not stated)	PostGolgi ctrl 67
O=C(Cc1c(O)c2ccccc2[nH]c1=O)N(Cc1ccccc1)Cc1ccccc1	PostGolgi yeast 36
Cc1ccc(OCCn2c(C)c(/C=N/n3cnnc3)c3ccccc32)cc1	GALR2 ag 9.1 | GALR2 agon conf inactive | BLA activ ctr inactive
